Laboratory results published in PubChem BioAssay (NCATS).
Records with an inconclusive call do not appear. Activity calls are given as the source filed them. The call rests on the fitted dose curve; in most records, active means well fitted curve in the direction sought with a large enough effect; inconclusive means small, poorly fitted or top-dose-only effect, or another doubt; inactive means no such curve, though single readings can be large; an effect the other way counts as inactive or inconclusive.

How the values were obtained:
W2 = assay: qHTS profiling for inhibitors of Plasmodium falciparum proliferation (AID 504749); further: nearly all actives have a fitted effect of over 60% in size; further: potency means the concentration at half of the fitted maximal effect; conditions: P. falciparum in erythrocytes, SYBR Green DNA, 72 h; series mostly up to 28.7 µM
In short: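 Fluorescence of SYBR Green-bound parasite DNA, read at 485/535 nm, served as the growth measure. Infected erythrocytes were cultured with compound 72 h; artemisinin (0.29 uM) and DMSO wells defined the normalization range.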

CRL-7250 = normal cell line; assay: Cytotoxic Profiling of Annotated Libraries Using Quantitative High-Throughput Screening (AID 1296008); conditions: Five cell lines viability, CellTiter-Glo ATP luminescence, 48-72 h; max response: active compounds read low; further: nearly all actives have a fitted effect of over 60% in size; on max response: on the % scale 0 is the no-effect control and ±100 the full control effect
In short: (§1)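 Compounds were pin-transferred onto cells and incubated 48 or 72 hr at 37 degree Celsius, 95% humidity. CellTiter-Glo was added, plates sat 10 min at room temperature, then ATP-coupled luminescence was imaged as the viability read-out.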

HaCat [1] = assay: as above; conditions: Five cell lines viability, CellTiter-Glo ATP luminescence, 48-72 h; max response: active compounds read low
In short: as §1

KB-3-1 = assay: as above; conditions: Five cell lines viability, CellTiter-Glo ATP luminescence, 48-72 h; max response: active compounds read low
In short: as §1

NIH3T3 = assay: as above; conditions: Five cell lines viability, CellTiter-Glo ATP luminescence, 48-72 h; max response: active compounds read low
In short: as §1

HACAT [2] = assay: qHTS assay to identify novel small-molecules to repurpose for Merkel cell carcinoma treatment (AID 1296009); conditions: MCC and control cell lines, CellTiter-Glo viability, 72 h; at 44.8 µM (top of the series) unless noted; further: nearly all actives have a fitted effect of over 60% in size; further: potency means the concentration at half of the fitted maximal effect
In short: (§2)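 Luminescence from CellTiter-Glo, read 10 min after addition at room temperature, reported viability following a 72 hr, 37 degree celsius treatment with NPC or MIPE compounds in titration; values normalized to plate controls.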

MCC-13 = assay: as above; conditions: MCC and control cell lines, CellTiter-Glo viability, 72 h; series mostly up to 46 µM
In short: as §2

MCC-26 = assay: as above; conditions: MCC and control cell lines, CellTiter-Glo viability, 72 h; series mostly up to 46 µM
In short: as §2

MKL-1 = assay: as above; conditions: MCC and control cell lines, CellTiter-Glo viability, 72 h; series mostly up to 46 µM
In short: as §2

MKL-2 = assay: as above; conditions: MCC and control cell lines, CellTiter-Glo viability, 72 h; series mostly up to 46 µM
In short: as §2

UISO = assay: as above; conditions: MCC and control cell lines, CellTiter-Glo viability, 72 h; series mostly up to 46 µM
In short: as §2

WaGa = assay: as above; conditions: MCC and control cell lines, CellTiter-Glo viability, 72 h; series mostly up to 46 µM
In short: as §2

C33A = assay: Primary qHTS to identify gynecologic anti-cancer compounds using libraries of approved drugs and bioactive compounds (AID 1345084); conditions: Gynecologic cancer cell panel viability, ATPlite luminescence, 48 h; series mostly up to 57.5 µM; further: on the % scale 0 is the no-effect control and ±100 the full control effect; nearly all actives have a fitted effect of over 55% in size
In short: (§3)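 48 h compound exposure at 37 C, 5% CO2; five-point qHTS. ATPlite luminescence readout of cell ATP.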

CASKI = assay: as above; conditions: Gynecologic cancer cell panel viability, ATPlite luminescence, 48 h; series mostly up to 57.5 µM
In short: as §3

Es-2 = assay: as above; conditions: Gynecologic cancer cell panel viability, ATPlite luminescence, 48 h; series mostly up to 57.5 µM
In short: as §3

HeLa = assay: as above; conditions: Gynecologic cancer cell panel viability, ATPlite luminescence, 48 h; series mostly up to 57.5 µM
In short: as §3

CAOV3 = assay: as above; conditions: Gynecologic cancer cell panel viability, ATPlite luminescence, 48 h; series mostly up to 57.5 µM
In short: as §3

HEK293 = assay: Cytotoxic Profiling of Annotated Libraries Using Quantitative High-Throughput Screening (AID 1296008); conditions: Five cell lines viability, CellTiter-Glo ATP luminescence, 48-72 h; max response: active compounds read low; further: nearly all actives have a fitted effect of over 60% in size; on max response: on the % scale 0 is the no-effect control and ±100 the full control effect
In short: as §1

HEK293T = assay: qHTS assay to identify novel small-molecules to repurpose for Merkel cell carcinoma treatment (AID 1296009); conditions: MCC and control cell lines, CellTiter-Glo viability, 72 h; at 44.8 µM (top of the series) unless noted; further: nearly all actives have a fitted effect of over 60% in size; further: potency means the concentration at half of the fitted maximal effect
In short: as §2

OCCOCCN1CCN(C2=Nc3ccccc3Sc3ccccc32)CC1
active: Potency (W2) 4.26 µM
inactive: max response (CRL-7250) -6.31% | outcome (HaCat [1]) | max response (KB-3-1) -2.1% | max response (NIH3T3) -7.78% | outcome (HACAT [2]) | Potency (MCC-13) | Potency (MCC-26) | Potency (MKL-1) | Potency (MKL-2) | Potency (UISO) | Potency (WaGa) | Potency (C33A) | Potency (CASKI) | Potency (Es-2) | Potency (HeLa)

NC(=O)n1c(O)c(C(=O)c2cccs2)c2cc(Cl)ccc21
inactive: max response (CRL-7250) 4.52% | outcome (HaCat [1]) | max response (KB-3-1) 2.04% | max response (NIH3T3) 0.218% | outcome (HACAT [2]) | Potency (MCC-13) | Potency (MCC-26) | Potency (MKL-1) | Potency (MKL-2) | Potency (C33A) | Potency (CAOV3) | Potency (CASKI) | Potency (Es-2)

OC(C#CCN1CCCC1)(c1ccccc1)c1ccccc1
inactive: outcome (CRL-7250) | outcome (HaCat [1]) | max response (KB-3-1) 0.398% | max response (NIH3T3) -3.64% | outcome (HACAT [2]) | Potency (MCC-13) | Potency (MCC-26) | Potency (MKL-1) | Potency (MKL-2) | Potency (UISO) | Potency (WaGa) | Potency (C33A) | Potency (CASKI) | Potency (Es-2) | Potency (HeLa)
active: Potency (W2) 2.13 µM

O=C(c1ccc(F)cc1)C1CCN(CCn2c(=S)[nH]c3ccccc3c2=O)CC1
active: Potency (W2) 2.39 µM
inactive: max response (CRL-7250) -5.62% | max response (HEK293) -98.9% | max response (NIH3T3) -46.6% | Potency (MCC-13) | Potency (MCC-26) | Potency (MKL-1) | Potency (MKL-2) | Potency (C33A) | Potency (CAOV3) | Potency (CASKI) | Potency (Es-2) | Potency (HeLa)

CCCCNc1ccc(C(=O)OCCOCCOCCOCCOCCOCCOCCOCCOCCOC)cc1
inactive: Potency (W2) | max response (CRL-7250) -14.1% | max response (HaCat [1]) 0.553% | max response (KB-3-1) -13.9% | max response (NIH3T3) -8.1% | Potency (MCC-13) | Potency (MCC-26) | Potency (MKL-1) | Potency (MKL-2) | Potency (C33A) | Potency (CAOV3) | Potency (CASKI) | Potency (HeLa)

CC(=O)Nc1ccc(CC(=O)O)cc1
inactive: Potency (W2) | max response (HEK293) 0.0311% | outcome (HaCat [1]) | max response (KB-3-1) -17.4% | max response (NIH3T3) -0.623% | outcome (HACAT [2]) | Potency (MCC-13) | Potency (MCC-26) | Potency (MKL-1) | Potency (MKL-2) | Potency (UISO) | Potency (WaGa) | Potency (C33A) | Potency (CAOV3) | Potency (CASKI) | Potency (Es-2) | Potency (HeLa)

FC(F)(F)C(F)(F)C(F)(F)C(F)(F)C(F)(F)C(F)(F)C(F)(F)C(F)(F)Br
inactive: Potency (W2) | max response (HEK293) 0.523% | outcome (HaCat [1]) | max response (KB-3-1) 13.3% | max response (NIH3T3) -4.33% | outcome (HACAT [2]) | Potency (MCC-13) | Potency (MCC-26) | Potency (MKL-1) | Potency (MKL-2) | Potency (UISO) | Potency (WaGa) | Potency (C33A) | Potency (CAOV3) | Potency (CASKI) | Potency (Es-2) | Potency (HeLa)

O=C1OC2(c3ccccc31)c1cc(Br)c(O)c(Br)c1Oc1c2cc(Br)c(O)c1Br
inactive: outcome (HEK293) | outcome (HaCat [1]) | max response (KB-3-1) -24.7% | max response (NIH3T3) -4.74% | outcome (HACAT [2]) | outcome (HEK293T) | Potency (MCC-13) | Potency (MCC-26) | Potency (MKL-1) | Potency (MKL-2) | Potency (UISO) | Potency (WaGa) | Potency (C33A) | Potency (CAOV3) | Potency (CASKI) | Potency (Es-2) | Potency (HeLa)

CC1CCc2c(N3CCC(O)CC3)c(F)cc3c(=O)c(C(=O)O)cn1c23 (configuration not stated)
inactive: max response (CRL-7250) -8.92% | max response (HaCat [1]) -5.2% | max response (KB-3-1) 15% | max response (NIH3T3) -20% | Potency (MCC-13) | Potency (MKL-1) | Potency (MKL-2) | Potency (UISO) | Potency (WaGa) | Potency (C33A) | Potency (CAOV3) | Potency (CASKI) | Potency (Es-2) | Potency (HeLa)

CCN1CCCC(OC(=O)C(c2ccccc2)c2ccccc2)C1 (configuration not stated)
inactive: outcome (CRL-7250) | max response (HaCat [1]) -8.51% | max response (KB-3-1) -9.59% | max response (NIH3T3) 2.04% | Potency (MCC-13) | Potency (MKL-1) | Potency (MKL-2) | Potency (UISO) | Potency (WaGa) | Potency (C33A) | Potency (CAOV3) | Potency (CASKI) | Potency (Es-2) | Potency (HeLa)

CCCCC(CC)CN1CN(CC(CC)CCCC)CC(C)(N)C1 (configuration not stated)
inactive: max response (CRL-7250) -21.5% | max response (HaCat [1]) -10.2% | max response (KB-3-1) -12.3% | max response (NIH3T3) -12.8% | Potency (MCC-13) | Potency (MKL-1) | Potency (WaGa) | Potency (C33A) | Potency (CAOV3) | Potency (CASKI) | Potency (Es-2) | Potency (HeLa)

CCOC(=O)[C@H](CCc1ccccc1)N[C@@H](C)C(=O)N1[C@H](C(=O)O)C[C@@H]2CCC[C@@H]21
inactive: max response (HEK293) 1.35% | outcome (HaCat [1]) | max response (KB-3-1) 3.06% | max response (NIH3T3) 0.794% | outcome (HACAT [2]) | Potency (MCC-13) | Potency (MCC-26) | Potency (MKL-1) | Potency (MKL-2) | Potency (UISO) | Potency (WaGa) | Potency (C33A) | Potency (CASKI) | Potency (Es-2) | Potency (HeLa)

CCOC(=O)C(C#N)=C(c1ccccc1)c1ccccc1
inactive: Potency (W2) | max response (CRL-7250) -5.66% | max response (HaCat [1]) -20.2% | max response (KB-3-1) 1.81% | max response (NIH3T3) 3.96% | Potency (MCC-13) | Potency (MCC-26) | Potency (MKL-1) | Potency (MKL-2) | Potency (UISO) | Potency (WaGa) | Potency (C33A) | Potency (CAOV3) | Potency (CASKI) | Potency (Es-2) | Potency (HeLa)

C[N+]1(CC2COC(c3ccccc3)(C3CCCCC3)O2)CCCCC1 (configuration not stated)
active: Potency (W2) 5.36 µM | Potency (MKL-1) 10.6 µM | Potency (MKL-2) 5.96 µM | Potency (WaGa) 18.8 µM
inactive: max response (CRL-7250) -1.29% | max response (HaCat [1]) 3.15% | max response (KB-3-1) -6.02% | max response (NIH3T3) -8.34% | Potency (MCC-13) | Potency (MCC-26) | Potency (C33A) | Potency (CASKI) | Potency (Es-2) | Potency (HeLa)
